Bioassay records (PubChem)
Not all results are given here.
aSyn UTR act = Activators via SNCA 5'UTR binding, MLPCN | alpha-synuclein 5'UTR reporter, activators screen | activity score, % (tested at 7.5 µM), hits read low | 300,000 tested, 7.1% active; in the data active = activity score below about -60%
Starred values were filed as active, the others as inactive.

SMILES	aSyn UTR act
COc1ccc(NC(=S)NCCCCCC(=O)C[N+](=O)[O-])cc1	-81.8*
CC1CCN(c2nc3ccc(C(=O)NCCCN4CCCCC4)cc3s2)CC1	-281.6*
CCOC(=O)c1c(C)[nH]c(C(=O)N/N=C\c2ccccc2Cl)c1C	-63.7*
O=C1c2cccc3cc([N+](=O)[O-])cc(c23)C(=O)N1CCN1CCCC1	97.8
Cc1cc(C(F)(F)F)c(C#N)c(SCC(=O)Nc2nc3cc(Br)ccc3s2)n1	-176.1*
COc1ccc(NC(=O)c2ccc(-c3csc(C)n3)cc2)cc1	-194.7*
CC(C)(C)NC(=O)CSc1nc(-c2ccc(F)cc2)cs1	-180.8*
CC(=O)Cn1cnc2sc(-c3ccccc3)cc2c1=O	-175.2*
COc1cccc(-c2nnn(CC(C)=O)n2)c1	-121.8*
COc1ccc(OC)c(NC(=O)c2cc3sccc3n2C)c1	-93.3*
CCc1ccc2oc(-c3cc(N)ccc3Cl)nc2c1	-62.5*
O=C(CN1CCCC1)Nc1ccc(-c2nc3cc(NC(=O)CN4CCCC4)ccc3o2)cc1	-118.5*
Clc1cccc(N/N=C/c2ccc(N3CCOCC3)s2)c1	-167.4*
Cc1cccc(NC(=O)Nc2ccc(C)c(C)c2)n1	-119.9*
COc1cc(/C=C2/C(=N)N3N=C(CC(=O)N4CCOCC4)SC3=NC2=O)ccc1OCc1ccc(F)cc1	-101.7*
COc1ccc(Nc2cc(C)c3ccccc3n2)cc1	-100.9*
Cc1onc(-c2ccccc2)c1C(=O)O/N=C(\N)c1ccc([N+](=O)[O-])o1	-136.0*
CCc1nnc(NC(=O)Nc2ccc(OC)cc2)s1	-162.1*
Nc1c(-c2cccc(Cl)c2)cnc2c(-c3ccccc3)cnn12	-243.3*
C/C(=C/c1oc2ccc(O)cc2c1[N+](=O)[O-])N(C)C	-95.6*
Clc1ccc2[nH]c3c(NCCCN4CCOCC4)ncnc3c2c1	-62.4*
CCn1c(SCc2ccc(OC)cc2)nnc1-c1ccncc1	-106.3*
CN(C)C(=O)CSc1nnc(C23CC4CC(CC(C4)C2)C3)o1	-159.9*
Cc1cc(C(=O)COC(=O)c2ccc(O)cc2)c(C)n1Cc1ccco1	-139.7*
O=C(COc1ccc(Br)cc1CO)Nc1ccccc1	-106.6*
SMILES	aSyn UTR act
COc1ccc(C2=NN(CN3C(=O)C(=O)c4ccccc43)C(c3ccc(OC)cc3)C2)cc1 (stereo not drawn)	-181.9*
O=C(c1cc([N+](=O)[O-])ccc1N1CCCCC1)N1CCc2ccccc21	81.2
O=C(Nc1ncc(Cc2ccccc2Cl)s1)C1CCCO1 (stereo not drawn)	-89.3*
Cn1cccc1C(=O)OCc1ccc(C(C)(C)C)cc1	-140.9*
COc1cccc(/C=N/Nc2cc(-n3nc(C)cc3-c3ccccc3)ncn2)c1O	110.2
CC(=O)NCCNC(=O)c1ccc(CSc2ccc(Cl)cc2)cc1	-132.0*
Cc1ccc(N/C=C/C(=O)c2cccs2)cc1C	-179.8*
CC(=O)c1cccc(NC(=O)c2cc(C(C)C)on2)c1	-101.3*
CSC1=C(C#N)C(c2ccc(Cl)cc2)C2=C(CC(C)(C)CC2=O)N1 (stereo not drawn)	71.1
CCc1ccc(-c2csc(NC(=O)COC(=O)CCc3nc4ccccc4s3)n2)cc1	-108.9*
O=C(Cc1cccs1)Nc1nc2c(s1)CCCC2	-97.2*
CC(=O)Oc1ccc(Cl)cc1/C=C/c1ccc2ccccc2n1	-258.5*
O=C(CCS(=O)(=O)c1ccccc1)Nc1ccc(-c2nc3ccccc3s2)c(O)c1	-93.1*
COc1cccc(-c2nc(-c3ccc(NC(=O)c4cccs4)cc3)no2)c1	-154.2*
Cc1nc(-c2cccc(N)c2)cs1	-63.2*
CC(=O)Nc1cc2nn(-c3ccccc3)nc2cc1Cl	-122.8*
Cc1ccc(NC(=O)C(C)N=C2NS(=O)(=O)c3ccccc32)cc1F (stereo not drawn)	-95.7*
CCCC(=O)Nc1nc(C)c(-c2csc(Nc3cc(OC)ccc3OC)n2)s1	61.2
COc1ccccc1NC(=O)COc1ccc(CO)cc1Cl	-151.3*
CCc1c(C(=O)OCc2ccccc2)[nH]c(C)c1C	-116.9*
COc1ccccc1-c1cc(C(=O)N2CCOCC2)no1	-125.0*
O=C(Nc1ccc2c(c1)OCO2)N1CCCc2ccccc21	-102.8*
O=C(Nc1ccc2c3c(cccc13)CC2)c1ccco1	-64.7*
COc1ccc(-c2cc(C(=O)NC(C)C)no2)cc1	-70.7*
O=[N+]([O-])c1cccnc1NCCNc1ncc(C(F)(F)F)cc1Cl	-178.3*
SMILES	aSyn UTR act
O=C1c2ccccc2NC(c2ccc3c(c2)OCO3)N1O (stereo not drawn)	-120.5*
CCCN=C(C)C1=C(O)c2ccccc2C1=O	-93.6*
O=C(Nc1nc2ccc(F)cc2s1)c1cccs1	-222.9*
O=C(Oc1ccc(OC(=O)C2CCC2)cc1)C1CCC1	-65.1*
Cc1ccc(NC(=S)N/C(=N/S(=O)(=O)c2ccccc2)c2ccccc2)cc1	-205.1*
C#CC(=O)N(c1ccc(OC)cc1OC)C(C(=O)NC1CCCC1)c1cccs1 (stereo not drawn)	92.0
O=C(/C=C/c1ccc(O)c(O)c1)NC(=O)c1ccccc1O	-145.4*
O=C(CSc1nnc(-c2ccco2)o1)N1CCCCC1	-95.0*
NC(=O)c1c(NC(=O)c2ccccc2)sc2c1CCC2	-122.3*
CCCCOc1ccc(-c2nc(SCC(N)=O)n[nH]2)cc1	-114.2*
Cc1ccc(NC(=O)c2ccc3c(c2)OCCO3)cc1C	74.2
O=C(N/N=C/c1ccc2c(c1)OCO2)c1ccc2c(c1)OCCO2	-136.1*
COc1ccc(C(=O)COC(=O)c2cc(=O)[nH]c3ccccc23)c(OC)c1	-130.5*
Cc1sc(NC(=O)/C=C/c2ccco2)c(C(=O)O)c1C	-118.0*
Cc1cc(C(=O)N/N=C/c2cccc([N+](=O)[O-])c2)c(C)n1-c1ccccc1	-142.2*
Nc1nc(-c2ccc(Br)cc2)cs1	-98.8*
CCCCN1CCc2c([nH]c3c(C)cccc23)C1=O	-149.6*
CCOC(=O)c1sc(N/N=C/c2cccc(C)c2)nc1C	-175.3*
COc1cc(C2NC(=S)NC(C)=C2C(=O)Nc2ccc(C)cc2)ccc1O (stereo not drawn)	-170.8*
CCNc1oc(-c2cccc3ccccc23)nc1C#N	-88.1*
COc1ccccc1NC(=O)Nc1ccc2c(c1)nnn2C	-96.4*
Cc1cccc(NC(=S)N/C(=N/S(=O)(=O)c2ccccc2)c2ccccc2)c1	-103.4*
COc1cc(/C=N/NS(=O)(=O)c2ccc3ccccc3c2)ccc1OCc1ccc(C(=O)O)cc1	84.3
CCCCCN1C(=O)/C(=C/c2c(N3CCc4ccccc4C3)nc3ccccn3c2=O)SC1=S	-93.8*
CC(C)c1ccc(O)c(NC(=S)NC(=O)c2ccc3c(c2)OCO3)c1	-124.0*
SMILES	aSyn UTR act
S=C(NCCN1CCOCC1)Nc1ccc(-c2nc3ccccc3[nH]2)cc1	-129.3*
Fc1ccc(N2CCN(c3cnc4ccccc4n3)CC2)cc1	-251.3*
COc1ccc(-c2ccc(C(=O)C3CC3)cc2)cc1	-107.3*
O=C(Nc1ccccc1F)c1cc2nc(C(F)F)cc(C(F)F)n2n1	-71.5*
COc1ccccc1-c1cc(C(=O)N2CCCC2)no1	-133.4*
c1ccc(CCNc2nc(-c3ccncc3)cs2)cc1	-114.3*
C/C(=C\C(=O)Nc1cc(C)on1)c1ccccc1	-110.2*
COc1ccc(-c2cc(C(=O)N3CCN(c4ccccc4)CC3)no2)cc1	-156.1*
CCOC(=O)c1sc(NC(=O)C(C)(C)C)cc1C	-166.2*
